Laboratory results reported in PubChem BioAssay AID931 (National Center for Advancing Translational Sciences (NCATS), 2007).
Inconclusive results are not listed. Activity calls are given as the source filed them. Calls come from the whole dose curve; as a rule, active = well fitted cell-killing curve with a large enough effect; inconclusive = small, poorly fitted or top-dose-only effect; inactive = flat fitted curve, though single readings scatter.

Assay: Confirmation and Secondary Assay for Modulators of Hemoglobin Beta Chain Splicing at IVS2 654 locus: Cytotoxicity
Settings: HBB IVS2-654 splicing reporter cells
Excerpt: NIH Chemical Genomics Center [NCGC]
NIH Molecular Libraries Screening Centers Network [MLSCN]
PI Name: Dr. Ryszard Kole
Modulation of Alternative Splicing as Therapy
Abnormal splicing is associated with a number of diseases, including cancer and genetic diseases such as cystic fibrosis, muscular dystrophy and beta-thalassemia. Alteration of disease associated splicing patterns provides a promising target for treatment. […] Mutations in the second intron of the b-globin gene at positions 654 or 705 are clinically relevant and cause mis-splicing which results in an out of frame gene product.
Examination of toxicity of select compounds in EGFP-654 HeLa Cells
HeLa cell lines were stably transfected with a construct in which the EGFP (enhanced green fluorescent protein) cDNA was interrupted by the second intron of the beta-globin gene (IVS2-654). The ISV2 intron contains mutations which cause mis-splicing of EGFP and premature termination of EGFP which results in a nonfluorescent protein product. […] Expression of the transgene was driven by the CMV promoter. Compounds, and related structures identified in the primary screen as potential splicing modulation were examined for their effects on cell toxicity in this follow up assay .
NCGC Assay Protocol Summary:
Toxicity Screening. Freshly thawed HeLa EGFP-654 cells were seeded in 5 ul of optimem media (Invitrogen) containing 2 % fetal calf serum (Hyclone) and 1x penicillin/streptomycin (Invitrogen) at a concentration of 500 cells per well in 1536-well plates. Cells were incubated overnight at 37C in 5% CO2. The next day, cells were treated with DMSO, 500 nM antisense ISV2 654 PNA control oligo, or library compound and allowed to grow at 37C in 5% CO2 for 2 days. Cells were treated with 5 ul/well of freshly prepared ATPlite (Perkin Elmer) and cells were allowed to lyse at room temperature for 5 minutes. Luminescence was captured on an Viewlux CCD imager (Perkin Elmer) using a 15 second integration time and cell death was measured by comparing compound treatments to DMSO treatment (no cell death). […]

Structure (SMILES) | Potency
[Cl-].[Cl-].[Hg+2] | 0.398 µM (active)
CC(=O)[O][Hg][c]1ccccc1 | 12.6 µM (active)
O=c1[nH]cc(F)c(=O)[nH]1 | 12.6 µM (active)
